High-throughput results deposited in PubChem BioAssay by National Center for Advancing Translational Sciences (NCATS).
This excerpt belongs to a sample that is enriched for hits.
Methyltransferases: Primary Screen for Target Class Profiling of Small Molecule Inhibitors of Methyltransferases | purified enzyme, MTase-Glo SAH luminescence; stronger effect = lower value | calls only at 40 µM | hit rate 3.9% among 25,000 | AID 1745853, 2022; call rule not given here
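Each enzyme was reacted with SAM and its substrate, with compounds tested once at 40 uM; SAH formed was read by MTase-Glo luminescence.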
The depositor's hits bear a star; i = inactive; + = active, no number; ! = not active in a repeat. On the % scale 0 is the no-effect control and ±100 the full control effect.

SMILES	Methyltransferases
CCCn1c(=O)c2ccccc2n2c(SCc3c(F)cccc3Cl)nnc12	i
COCCCN1C(=O)c2cc3occc3n2CC1(C)C(=O)NC1CCCCC1 (stereo not drawn)	i
CN1CCN(CCN2C(=O)c3ccc(-c4ccco4)n3CC2(C)C(=O)NC2CCCCC2)CC1 (stereo not drawn)	i
O=S(=O)(NCCN1CCOCC1)c1ccc(Cc2ccc(S(=O)(=O)NCCN3CCOCC3)cc2)cc1	i
CCN1C(=O)c2cc3ccccc3n2CC1(C)C(=O)NCC(=O)NCCc1ccccc1C (stereo not drawn)	i
Cc1ccc(Cn2c(=O)c3ccccc3n3c(=O)n(CC(=O)Nc4ccccc4F)nc23)cc1	i
CC(C)CCn1c(=O)c2ccc(C(=O)NCC(C)C)cc2n2c(=O)n(CC(=O)c3ccccc3)nc12	i
OCCc1ccc(O[C@@H]2O[C@H](CO)[C@@H](O)[C@H](O)[C@H]2O)c(O)c1	i
COc1ccc(Cl)cc1NC(=O)Cn1nc2cc(C)nc(Nc3ccccc3)n2c1=O	i
COc1cc(C2Oc3c(OC)cc(CCCO)cc3C2CO)ccc1O (stereo not drawn)	+
CC1(C(=O)NC2CCCCCC2)Cn2c(cc3sccc32)C(=O)N1Cc1cccs1 (stereo not drawn)	i
O=C1NC2CCCCN2C12CCN(CCCN1c3ccccc3CCc3ccc(Cl)cc31)CC2 (stereo not drawn)	+
COc1cccc(CNC(=O)Nc2cccc(-c3ccc(N4CCCCC4)nn3)c2)c1	i
Cc1[nH]nc2ccc(-c3cncc(OC[C@@H](N)Cc4ccccc4)c3)cc12	+
COc1ccc(N2CCN(S(=O)(=O)c3ccc4c(c3)n(C)c(=O)n4C)CC2)cc1	i
O=[N+]([O-])c1cc(S(=O)(=O)Nc2ccc(O)c3ccccc23)ccc1Cl	+
COC(=O)c1cc2n(n1)CC(C)(C(=O)NC1CCCCC1)N(c1ccc(C)c(C)c1)C2=O (stereo not drawn)	i
CC(C)(C)c1cc2n(n1)CC(C)(C(=O)NCc1ccccc1)N(c1ccc(F)cc1)C2=O (stereo not drawn)	i
Cc1cnc(C(=O)NCCc2ccc(S(=O)(=O)NC(=O)NC3CCCCC3)cc2)cn1	i
O=c1c2ccccc2n2c(SCc3cccc(F)c3)nnc2n1Cc1ccccc1	i
CC(C)(C)c1ccc(S(=O)(=O)N2CCC(n3c(=O)[nH]c4ccccc43)CC2)cc1	i
COc1ccccc1CN1C(=O)c2cc3oc(C)cc3n2CC1(C)C(=O)NC1CCCCCCC1 (stereo not drawn)	i
CNC(=O)c1ccccc1Nc1nc(Nc2ccc(N3CCNCC3)cc2)ncc1Cl	+
Cc1ccc(CCNC(=O)c2cc3n(n2)CC(C)(C(=O)NCc2ccc(F)cc2)N(C)C3=O)cc1 (stereo not drawn)	i
CCOC(=O)c1ccc(NS(=O)(=O)c2ccc3c(c2)n(C)c(=O)n3C)cc1	i
SMILES	Methyltransferases
CCOC(=O)c1cc2n(n1)CC(C)(C(=O)NC1CCCCCC1)N(c1cc(C)cc(C)c1)C2=O (stereo not drawn)	i
CC(C)OCCCn1c(=O)c2ccccc2n2c(=O)n(CC(=O)Nc3cc(F)ccc3F)nc12	i
NC(=O)c1ccccc1Nc1ccnc(Nc2cccc(O)c2)n1	+
C=C1C(=O)OC2CC(C)C(CCC(C)O)=CCC12 (stereo not drawn)	+
Cn1cc(CN2CCN(c3ccc(C#N)cn3)CC2)c(-c2ccccc2)n1	i
COc1ccc(-c2nc(-c3ccc(S(=O)(=O)N4CCC(C)CC4)cc3)no2)c(OC)c1	i
O=C(CCn1ccc2cc(S(=O)(=O)N3CCCCC3)ccc21)NCc1cccs1	i
CC(C)n1nnc2cc(S(=O)(=O)N(C)CC(=O)N3CCN(c4ccccn4)CC3)ccc21	i
CCc1cc2c(cc3n2CC(C)(C(=O)NC2CCCCC2)N(CCCc2ccccc2)C3=O)s1 (stereo not drawn)	i
O=C(NCCCCN1CCN(c2cccc(Cl)c2Cl)CC1)c1cc2ccccc2s1	i
Cc1ccc(N2C(=O)c3cc(-c4ccco4)nn3CC2(C)C(=O)NC2CCCCCC2)c(C)c1 (stereo not drawn)	i
COc1cccc2c1OCCCN(Cc1cn(-c3ccccc3)nn1)C2	i
CCc1cc2c(cc3n2CC(C)(C(=O)NC2CCCCC2)N(Cc2ccccc2)C3=O)s1 (stereo not drawn)	i
C=C1C(=O)O[C@H]2CC(=C)[C@H]3CC[C@@](C)(O)[C@@H]3CC12 (stereo partly drawn)	+
CCN1CCCC1CNC(=O)c1cc(S(=O)(=O)CC)c(N)cc1OC (stereo not drawn)	i
Cc1ccc(NC(=O)Cn2nc3n(CC(C)C)c(=O)c4ccccc4n3c2=O)cc1C	i
COc1cc(C(O)CO)ccc1O (stereo not drawn)	i
